# Rows were chosen to be rich in hits. Some 2.3% of all compounds tested hit in one or more screens of this group.
# CHRM1 agonist = human M1 muscarinic receptor agonists, primary screen, Fluo-8 calcium fluorescence, CHO-K1 cells, HTS | 360,000 compounds, 0.33% hits | Muscarinic acetylcholine receptor M1 (Homo sapiens), P11229 | CHO-K1 hM1, agonist mode; 0% DMSO, 100% acetylcholine EC100 | activation, % at 3 µM;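 active = activation above the run's mean compound activation plus 3 SD, cut at about 16% in these data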;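 also: peak over basal fluorescence ratio within a 140 s kinetic read after compound addition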
# Target sequence (P11229 whole entry, looked up): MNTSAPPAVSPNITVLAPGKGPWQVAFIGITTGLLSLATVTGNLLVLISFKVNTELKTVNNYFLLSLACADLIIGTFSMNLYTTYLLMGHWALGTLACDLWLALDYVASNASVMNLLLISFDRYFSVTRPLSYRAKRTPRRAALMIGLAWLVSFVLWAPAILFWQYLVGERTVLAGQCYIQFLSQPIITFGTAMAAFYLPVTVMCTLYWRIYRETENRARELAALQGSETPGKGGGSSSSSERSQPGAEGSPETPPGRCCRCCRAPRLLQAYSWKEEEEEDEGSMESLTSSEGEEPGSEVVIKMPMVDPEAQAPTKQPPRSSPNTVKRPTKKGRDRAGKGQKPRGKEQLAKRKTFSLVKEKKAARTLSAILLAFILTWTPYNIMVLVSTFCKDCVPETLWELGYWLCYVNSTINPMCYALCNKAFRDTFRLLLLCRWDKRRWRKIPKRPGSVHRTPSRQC
# CHO-K1 Ca antag = counter-screen for M1 antagonists: effect in parental CHO-K1 cells; ATP-induced calcium, Fluo-8 fluorescence; inhibition, % at 3 µM; 360,000 compounds, 0.6% hits; AID 602250;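 active = inhibition above a per-plate cutoff, the plate's mean sample inhibition plus 3 SD, cut at about 24% in these data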;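 also: 0% = DMSO plus EC80 ATP and 100% = DMSO alone without ATP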
# M1 antag = human M1 muscarinic receptor antagonists, primary screen, CHO-K1 cells, Fluo-8 calcium fluorescence, 1536-well; Muscarinic acetylcholine receptor M1 (Homo sapiens), P11229; inhibition, % at 3 µM; 360,000 compounds, 1.3% hits; CHO-K1 hM1, ACh EC80 antagonist; AID 588852, 2011;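 active = percent inhibition above its own plate's cutoff, namely the mean of that plate's compound wells plus 3 SD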;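 also: peak over basal fluorescence ratio during 140 s after agonist addition; 0% = ACh EC80 plus DMSO and 100% = DMSO alone without agonist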
# CHRM1 PAM = human M1 muscarinic receptor positive allosteric modulators, primary screen, CHO-K1 cells, Fluo-8 calcium fluorescence, 1536-well. Muscarinic acetylcholine receptor M1 (Homo sapiens), P11229. CHO-K1 hM1, ACh EC20; 0% = ACh EC20, 100% = maximal ACh. activation, % at 3 µM. 360,000 compounds, 0.088% hits. AID 588819, 2011; in the data active = activation above about 19%, passing the limit was not always enough
# CHO-K1 Ca ag = counter-screen for M1 agonists: effect in parental CHO-K1 cells; Fluo-8 calcium fluorescence; scaled to maximal ATP response, vehicle zero; 360,000 compounds, 0.48% hits; activation, % at 3 µM; in the data active = activation above about 15%;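 also: untransfected CHO-K1 host cells lacking M1 receptor as counterscreen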
# M1 PAM parental = nonselective calcium activators in parental CHO-K1 cells, primary screen, counter-screen for M1 PAM project, cell-based, Fluo-8 calcium fluorescence, full deck, 1536-well; ATP EC20; 0% at ATP EC20, 100% at ATP max; 360,000 compounds, 0.02% hits; activation, % at 3 µM;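 active = activation above the run cutoff, the mean activation of all test compounds plus 3 SD, cut at about 40% in these data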;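 also: peak over basal fluorescence ratio in a 140 s read after ATP addition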
# An asterisk follows results filed as active; · = no result shown.
SMILES,CHRM1 agonist,CHO-K1 Ca antag,M1 antag,CHRM1 PAM,CHO-K1 Ca ag,M1 PAM parental
CSC1=NSC2=NC(=O)/C(=C\c3ccc(OC(=O)c4ccco4)cc3)C(=N)N12,-3,-14,-4,4,0,11
CCC(=O)c1cn(CC(=O)Nc2ccccc2)c2ccccc12,-1,25*,7,4,0,-5
COc1cc2c(cc1OC)CN(C(=O)Nc1ccccc1Cl)CC2,2,4,-17,11,2,1
CCc1cccc(NC(=O)CCCSc2nc3ccccc3[nH]2)c1,-5,-9,-5,1,5,18
COc1ccc(NC(=O)CN(C)C(=O)c2cc(-c3ccccc3)nc3ccccc23)cc1,-3,0,15,-3,7,-9
Cc1cc(C(C)(C)C)ccc1OCCOCCN1CCCC1,-9,0,33*,-25,1,-1
c1ccc(OCCOCCN2CCN(C(c3ccccc3)c3ccccc3)CC2)cc1,-8,-9,100*,-23,1,13
O=C(O)c1cc([N+](=O)[O-])ccc1NCCCc1ccccc1,18*,7,-24,-2,1,2
O=C(CNCCO)N1N=C(c2cccs2)CC1c1cccs1 (stereo not given),-16,-16,-9,7,0,8
COc1ccc(CNC(=O)C(c2ccc(C)cc2)N(Cc2cccs2)C(=O)c2ccc3c(c2)OCCO3)cc1 (stereo not given),3,5,18,-12,7,-5
CC1=C(C(=O)Nc2cccc(C(=O)NC3CCCC(C)C3C)c2)SCCO1 (stereo not given),0,11,23,-11,6,-6
COc1cccc(CNCc2ccco2)c1O,-4,-1,-12,6,0,8
Cc1onc(-c2c(F)cccc2Cl)c1C(=O)N1CCc2ccccc2C1,-6,-7,27,-6,0,20
Cc1ccc(C(C(=O)NC2CCCCC2)N(CC2CCCO2)C(=O)CNC(=O)c2cccs2)cc1 (stereo not given),-1,-1,37*,-18,0,-2
O=C1CCN2C=Nc3cccc4ccc1c2c34,25*,-2,-13,-3,18*,-8
COCCNC(=O)c1cc2c(=O)[nH]c3ccccc3c2s1,-1,-4,5,5,1,-1
CC1CCCCN1C/C=C/c1ccccc1[N+](=O)[O-] (stereo not given),-7,-7,86*,-23,1,15
CC(Oc1ccc(Br)cc1)C(=O)Nc1ccc(S(=O)(=O)Nc2nccs2)cc1 (stereo not given),15,7,16,3,10,12
Cc1cccc(-n2cc(-c3ccccc3)c3c(N4CCOCC4)ncnc32)c1,-5,1,38*,-16,5,-8
O=C1CCC(c2ccccc2)(C2CCN(Cc3ccccc3)CC2)C(=O)N1 (stereo not given),-6,-4,98*,-24,0,7
CCCCC(=O)N(C)c1c(C)nc2ccc(C(=O)N3CCN(C(=O)c4ccco4)CC3)cn12,-3,-1,-3,2,0,18
N#CCCN1CCN(C(=S)c2ccc(-c3cc(Cl)ccc3Cl)o2)CC1,-3,-2,30*,-9,0,12
Oc1ccc(CCc2n[nH]c(=S)n2-c2ccc(F)cc2)cc1,-2,-5,-1,6,1,2
COc1ccc(CNC(=O)[C@H](C)NC(=O)C2CCN(C(=O)[C@@H](N)Cc3ccccc3)CC2)cc1,-2,1,-8,2,0,2
CC1(C)C[C@H]2C3=CCC4[C@@]5(C)CC[C@H](O[C@@H]6O[C@H](C(=O)O)[C@@H](O)[C@H](O)[C@H]6O)[C@@](C)(CO)C5CC[C@@]4(C)[C@]3(C)C[C@H](O)[C@@]2(CO)[C@@H](O)[C@@H]1O (stereo not given in full),-4,-2,-4,9,0,0
SMILES,CHRM1 agonist,CHO-K1 Ca antag,M1 antag,CHRM1 PAM,CHO-K1 Ca ag,M1 PAM parental
O=C(NCc1ccc(F)cc1)c1cccc2c1C(=O)c1ccc(N3CCC(N4CCCCC4)CC3)cc1S2(=O)=O,-8,10,40*,-25,3,-3
O=C1N/C(=C/c2cccn2-c2ccc(F)cc2)C(=O)N1Cc1ccccc1F,2,25*,-9,12,-1,-13
CCOC(=O)C1CCN(C(=O)CCC(=O)NCCc2ccc(Cl)cc2)CC1,-2,-10,-16,12,1,16
CCSc1nnc(NC(=O)NC(CC)(C(F)(F)F)C(F)(F)F)s1,1,34*,7,-2,7,-5
CCC(C)NC(=S)N(Cc1cc2cc(C)ccc2n2nnnc12)CC(C)(C)NC(C)C (stereo not given),-2,-1,17,-10,0,-14
O=C(NCCN1CCOCC1)N1c2ccccc2Sc2ccccc21,-5,7,62*,-24,2,9
CN(C1CCCCC1)S(=O)(=O)c1ccc(S(=O)(=O)N2CCCC2)cc1,-3,-15,32*,-24,5,1
COc1ccc(NS(=O)(=O)c2ccc(N3CCOCC3)c(N)c2)cc1,6,13,31*,-14,13,-7
O=C(NCCCN1CCOCC1)C(=O)N/N=C/c1c(Cl)cccc1Cl,-10,-12,2,8,0,21
COc1ccc(-n2cc(-c3ccccc3)c3c(NCCCN4CCOCC4)ncnc32)cc1,-6,-20,11,-6,4,-8
Cc1[nH]c2ccccc2c1C(=O)CN1C(=O)NC(C)(c2ccc(Cl)cc2Cl)C1=O (stereo not given),27*,8,19,6,11,12
CCCn1nnc(NC(=O)/C=C/c2ccc(C(C)C)cc2)n1,-1,60*,-2,3,0,-11
CCN(Cc1ccccc1)C(=O)COC(=O)Cc1c[nH]c2ccccc12,-3,25*,3,0,5,-13
COc1ccccc1N1CCCSC1=Nc1ccccc1,-7,1,-12,6,0,8
Cc1ccc(S(=O)(=O)c2ccc(Cl)cc2)cc1S(=O)(=O)N(C)CC(=O)O,-2,0,-7,8,0,14
COCC(=O)Nc1ccc2c(c1)[C@@H]1C[C@H](CC(=O)OC)O[C@@H](CO)[C@@H]1O2,-2,24*,19,-10,0,-12
